Records with an inconclusive call do not appear. Activity calls are given as the source filed them. The calls were made as follows, unless noted: active = hit-call score of the fitted dose curve at least 0.9, where 1 is the maximum; inconclusive = response in the unintended direction; inactive = score below 0.9.
Assays:
[1] = biological target: human CYP2B6, CYP2B6 (gene 1555) (UniProt P20813); assay: NVS_ADME_hCYP2B6: NovaScreen (NVS) CYP450-related Enzyme Activity (ADME) Assay for human CYP2B6 (AID 2283101)
Summary of the method: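 Cell-free recombinant enzyme assay with a fluorogenic substrate; fluorescence intensity read 1 hour after dosing. Loss of signal relative to acetonitrile negative control indicates inhibition. Primary screen run in duplicate at 10 uM, actives then tested in concentration series.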

[2] = biological target: human CYP1A2, CYP1A2 (gene 1544) (UniProt P05177); assay: NVS_ADME_hCYP1A2: NovaScreen (NVS) CYP450-related Enzyme Activity (ADME) Assay for human CYP1A2 (AID 2283102);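 as to AC50: potency for inhibition since loss of fluorescence marks reduced CYP1A2 activity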
Summary of the method: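 Enzyme activity of insect-cell-expressed human CYP1A2 measured by fluorescence 0.5 h after compound addition, relative to acetonitrile. Compounds first tested in duplicate at 10 uM, actives followed up in concentration series.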

[3] = biological target: human CYP2J2, CYP2J2 (gene 1573) (UniProt P51589); assay: NVS_ADME_hCYP2J2: NovaScreen (NVS) CYP450-related Enzyme Activity (ADME) Assay for human CYP2J2 (AID 2283106)
Summary of the method: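 Cell-free assay of recombinant CYP2J2 with a fluorogenic substrate, read 1 h after dosing; loss of signal versus acetonitrile. Primary screen at 10 uM in duplicate, then concentration-response up to 20 uM for chemicals passing threshold (e.g., 30% inhibition).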

[4] = biological target: human CYP2D6, CYP2D6 (gene 1565) (UniProt P10635); assay: NVS_ADME_hCYP2D6: NovaScreen (NVS) CYP450-related Enzyme Activity (ADME) Assay for human CYP2D6 (AID 2283107)
Summary of the method: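 Fluorescence readout of recombinant CYP2D6 (insect-cell derived) activity after 1 h incubation with test chemical. Acetonitrile served as baseline, loss-of-signal direction. Single-concentration duplicate screening at 10 uM preceded concentration-response retesting.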

[5] = biological target: Cytochrome P450 2C19 (Homo sapiens) (UniProt P33261); assay: NVS_ADME_hCYP2C19: NovaScreen (NVS) CYP450-related Enzyme Activity (ADME) Assay for human CYP2C19 (AID 2283113);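 as to AC50: potency for inhibition seen as loss of fluorescent signal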
Summary of the method: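 Compounds first screened in duplicate at 10 uM, then confirmed in concentration series. Insect-cell-expressed human CYP2C19 turned over a fluorogenic substrate, and fluorescence was read after 1 h. Inhibition taken as signal loss relative to acetonitrile.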

[6] = biological target: rat CYP2A1, Cyp2a1 (gene 24894) (UniProt P11711); assay: NVS_ADME_rCYP2A1: NovaScreen (NVS) CYP450-related Enzyme Activity (ADME) Assay for rat CYP2A1 (AID 2283114; active = hit-call score of the fitted dose curve at least 0.9, where 1 is the maximum; inactive = score below 0.9)
Summary of the method: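 Recombinant rat CYP2A1, cell-free, fluorogenic substrate turnover read by fluorescence intensity 0.75 h after dosing. Primary screen at 10 uM in duplicate; actives rerun as concentration-response up to 20 uM; loss of signal versus acetonitrile control.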

[7] = biological target: rat CYP2C11, Cyp2c11 (gene 29277) (UniProt P08683); assay: NVS_ADME_rCYP2C11: NovaScreen (NVS) CYP450-related Enzyme Activity (ADME) Assay for rat CYP2C11 (AID 2283118)
Summary of the method: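 Cell-free recombinant rat enzyme with fluorescent substrate; readout 0.33 h after dosing, loss of signal versus acetonitrile control. Initial duplicate single-point at 10 uM; actives rerun in concentration series.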

[8] = biological target: rat CYP2C12, Cyp2c12 (gene 25011) (UniProt P11510); assay: NVS_ADME_rCYP2C12: NovaScreen (NVS) CYP450-related Enzyme Activity (ADME) Assay for rat CYP2C12 (AID 2283119)
Summary of the method: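 Cell-free recombinant rat CYP2C12 activity read by fluorescence 0.5 h after dosing; loss of signal versus acetonitrile control. Primary screen in duplicate at 10 uM; actives then run in concentration-response format.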

[9] = tested on: rat CYP2C6, gene 293989; assay: NVS_ADME_rCYP2C6: NovaScreen (NVS) CYP450-related Enzyme Activity (ADME) Assay for rat CYP2C6 (AID 2283120)
Summary of the method: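 Cell-free recombinant rat CYP2C6 with fluorogenic substrate, read by fluorescence 1 h after dosing; acetonitrile as negative control. Primary screen at 10 uM in duplicate, actives then in concentration-response up to 20 uM.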

[10] = biological target: rat CYP2C13, Cyp2c13 (gene 171521) (UniProt P20814); assay: NVS_ADME_rCYP2C13: NovaScreen (NVS) CYP450-related Enzyme Activity (ADME) Assay for rat CYP2C13 (AID 2283121)
Summary of the method: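 Recombinant rat CYP2C13 with fluorogenic substrate, 0.75 h cell-free incubation; primary screen in duplicate at 10 uM, actives followed in concentration series. Fluorescence loss relative to acetonitrile control indicates inhibition.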

[11] = biological target: rat CYP2D1, Cyp2d1 (gene 266684) (UniProt P10633); assay: NVS_ADME_rCYP2D1: NovaScreen (NVS) CYP450-related Enzyme Activity (ADME) Assay for rat CYP2D1 (AID 2283122)
Summary of the method: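 Cell-free fluorescence enzyme-activity assay on extracted rat CYP2D1 protein, read 0.75 h after dosing. Primary screen in duplicate at 10 uM; qualifying chemicals then run in concentration-response to 20 uM max, loss-of-signal versus acetonitrile baseline.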

[12] = biological target: rat CYP2D2, Cyp2d26 (gene 25053) (UniProt P10634); assay: NVS_ADME_rCYP2D2: NovaScreen (NVS) CYP450-related Enzyme Activity (ADME) Assay for rat CYP2D2 (AID 2283124)
Summary of the method: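 Recombinant rat CYP2D2 in a cell-free fluorogenic activity assay, fluorescence read 0.75 h after dosing. Primary screen in duplicate at 10 uM; actives re-run singly in concentration-response to 20 uM, relative to acetonitrile.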

[13] = tested on: rat CYP3A1, gene 25642; assay: NVS_ADME_rCYP3A1: NovaScreen (NVS) CYP450-related Enzyme Activity (ADME) Assay for rat CYP3A1 (AID 2283126)
Summary of the method: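 Cell-free recombinant CYP assay with fluorescent substrate, read 0.5 h after dosing. Screened at 10 uM in duplicate, hits at up to 20 uM in concentration-response; loss of signal versus acetonitrile baseline.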

[14] = biological target: rat CYP3A2, Cyp3a2 (gene 266682) (UniProt P05183); assay: NVS_ADME_rCYP3A2: NovaScreen (NVS) CYP450-related Enzyme Activity (ADME) Assay for rat CYP3A2 (AID 2283128)
Summary of the method: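 Cell-free rat CYP3A2 enzyme assay with fluorescent substrate, read 0.5 h after dosing. Primary duplicate screen at 10 uM; actives run in concentration-response up to 20 uM, relative to acetonitrile baseline.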

[15] = biological target: human CYP2C8, CYP2C8 (gene 1558) (UniProt P10632); assay: NVS_ADME_hCYP2C8: NovaScreen (NVS) CYP450-related Enzyme Activity (ADME) Assay for human CYP2C8 (AID 2283104; active = hit-call score of the fitted dose curve at least 0.9, where 1 is the maximum; inactive = score below 0.9)
Summary of the method: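 Recombinant human CYP2C8 with fluorogenic substrate, 0.5 h, fluorescence intensity; signal loss fitted versus acetonitrile. Screened in duplicate at 10 uM, then actives run in concentration-response up to 20 uM.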

[16] = biological target: rat CYP2A2, Cyp2a2 (gene 24895) (UniProt P15149); assay: NVS_ADME_rCYP2A2: NovaScreen (NVS) CYP450-related Enzyme Activity (ADME) Assay for rat CYP2A2 (AID 2283116)
Summary of the method: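 Cell-free recombinant rat CYP2A2 activity with fluorogenic substrate, fluorescence read 0.2 h after dosing. Chemicals screened at 10 uM in duplicate, hits then run in concentration-response up to 20 uM; signal loss versus acetonitrile baseline.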

[17] = biological target: rat CYP1A2, Cyp1a2 (gene 24297) (UniProt P04799); assay: NVS_ADME_rCYP1A2: NovaScreen (NVS) CYP450-related Enzyme Activity (ADME) Assay for rat CYP1A2 (AID 2283115)
Summary of the method: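 Cell-free recombinant rat enzyme with fluorogenic substrate, read by fluorescence intensity 1 hour after dosing. Loss of signal versus acetonitrile negative control; primary screen at 10 uM in duplicate, actives followed in concentration series.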

[18] = biological target: human Acetylcholinesterase (AChE), ACHE (gene 43) (UniProt P22303); assay: NVS_ENZ_hAChE: NovaScreen (NVS) Enzymatic Assay for human Acetylcholinesterase (AChE) (AID 2283129)
Summary of the method: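 Cell-free colorimetric enzyme-activity assay; compounds read 0.33 hour after dosing, loss of signal vs DMSO baseline. Primary screen in duplicate at 25 uM single concentration, with active compounds retested in concentration series.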

[19] = biological target: Cytochrome P450 3A4 (Homo sapiens) (UniProt P08684); assay: NVS_ADME_hCYP3A4: NovaScreen (NVS) CYP450-related Enzyme Activity (ADME) Assay for human CYP3A4 (AID 2283110)
Summary of the method: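 Cell-free assay using insect-cell-expressed human CYP3A4 with a fluorogenic substrate; fluorescence intensity was read 0.33 hour after dosing. Loss of signal relative to acetonitrile vehicle indicated inhibition. Primary single-concentration screen at 10 uM, in duplicate, then concentration series.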

Measured: AC50

Chain of human CYP2C8, CYP2C8 (gene 1558) (P10632 whole entry, looked up): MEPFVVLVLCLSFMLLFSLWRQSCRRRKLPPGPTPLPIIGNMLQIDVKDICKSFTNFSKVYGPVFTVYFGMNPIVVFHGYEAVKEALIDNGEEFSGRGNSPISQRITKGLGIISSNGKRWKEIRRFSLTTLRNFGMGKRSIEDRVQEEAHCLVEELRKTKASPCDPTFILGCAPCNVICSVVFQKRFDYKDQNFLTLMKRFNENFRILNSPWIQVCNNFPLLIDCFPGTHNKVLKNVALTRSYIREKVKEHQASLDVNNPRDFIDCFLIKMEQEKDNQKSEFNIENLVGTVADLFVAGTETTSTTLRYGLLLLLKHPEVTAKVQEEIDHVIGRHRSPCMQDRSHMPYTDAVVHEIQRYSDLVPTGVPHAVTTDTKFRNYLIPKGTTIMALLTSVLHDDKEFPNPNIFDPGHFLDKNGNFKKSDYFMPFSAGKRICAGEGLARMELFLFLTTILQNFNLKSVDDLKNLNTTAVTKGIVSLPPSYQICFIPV
Chain of rat CYP2D1, Cyp2d1 (gene 266684) (P10633 whole entry, looked up): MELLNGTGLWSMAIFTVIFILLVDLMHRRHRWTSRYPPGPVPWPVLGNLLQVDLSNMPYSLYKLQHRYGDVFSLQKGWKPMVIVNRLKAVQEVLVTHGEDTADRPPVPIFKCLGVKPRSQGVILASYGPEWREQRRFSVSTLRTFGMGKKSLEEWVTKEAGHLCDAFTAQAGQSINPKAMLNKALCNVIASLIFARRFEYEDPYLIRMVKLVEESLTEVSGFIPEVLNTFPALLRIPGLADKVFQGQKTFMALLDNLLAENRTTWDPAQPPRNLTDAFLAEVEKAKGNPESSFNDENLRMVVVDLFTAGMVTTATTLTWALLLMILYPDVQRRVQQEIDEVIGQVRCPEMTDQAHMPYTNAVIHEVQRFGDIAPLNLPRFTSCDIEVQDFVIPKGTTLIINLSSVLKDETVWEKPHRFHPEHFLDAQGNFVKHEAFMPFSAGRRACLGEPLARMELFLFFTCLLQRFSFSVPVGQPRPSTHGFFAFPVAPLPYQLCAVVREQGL
Chain of human CYP1A2, CYP1A2 (gene 1544) (P05177 whole entry, looked up): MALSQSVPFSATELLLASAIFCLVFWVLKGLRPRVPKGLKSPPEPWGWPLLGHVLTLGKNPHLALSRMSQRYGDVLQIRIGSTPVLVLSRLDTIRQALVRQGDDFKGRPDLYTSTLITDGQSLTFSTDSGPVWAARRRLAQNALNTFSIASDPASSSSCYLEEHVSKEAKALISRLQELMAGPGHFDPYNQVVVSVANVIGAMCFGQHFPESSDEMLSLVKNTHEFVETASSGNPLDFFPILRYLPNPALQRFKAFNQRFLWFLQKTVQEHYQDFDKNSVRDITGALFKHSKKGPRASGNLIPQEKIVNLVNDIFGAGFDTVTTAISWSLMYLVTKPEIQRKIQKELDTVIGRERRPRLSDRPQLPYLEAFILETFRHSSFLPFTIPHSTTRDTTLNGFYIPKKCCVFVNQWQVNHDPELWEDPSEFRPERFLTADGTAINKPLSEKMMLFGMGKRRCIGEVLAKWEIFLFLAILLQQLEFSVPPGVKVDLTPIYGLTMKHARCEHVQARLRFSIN
Chain of rat CYP2C12, Cyp2c12 (gene 25011) (P11510 whole entry, looked up): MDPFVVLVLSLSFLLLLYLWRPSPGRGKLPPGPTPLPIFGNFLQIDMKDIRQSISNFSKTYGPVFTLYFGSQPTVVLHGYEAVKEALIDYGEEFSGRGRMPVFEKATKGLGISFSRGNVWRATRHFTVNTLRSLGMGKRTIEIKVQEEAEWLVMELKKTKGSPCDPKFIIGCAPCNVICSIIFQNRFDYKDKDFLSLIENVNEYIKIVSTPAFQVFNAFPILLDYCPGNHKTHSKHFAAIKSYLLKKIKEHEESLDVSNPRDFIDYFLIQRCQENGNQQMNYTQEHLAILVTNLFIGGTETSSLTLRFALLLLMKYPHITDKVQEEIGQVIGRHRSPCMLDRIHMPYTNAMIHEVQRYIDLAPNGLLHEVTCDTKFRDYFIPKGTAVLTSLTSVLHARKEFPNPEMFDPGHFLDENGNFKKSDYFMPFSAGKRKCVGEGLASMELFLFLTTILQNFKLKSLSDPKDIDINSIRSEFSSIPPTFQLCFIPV
Chain of human CYP2B6, CYP2B6 (gene 1555) (P20813 whole entry, looked up): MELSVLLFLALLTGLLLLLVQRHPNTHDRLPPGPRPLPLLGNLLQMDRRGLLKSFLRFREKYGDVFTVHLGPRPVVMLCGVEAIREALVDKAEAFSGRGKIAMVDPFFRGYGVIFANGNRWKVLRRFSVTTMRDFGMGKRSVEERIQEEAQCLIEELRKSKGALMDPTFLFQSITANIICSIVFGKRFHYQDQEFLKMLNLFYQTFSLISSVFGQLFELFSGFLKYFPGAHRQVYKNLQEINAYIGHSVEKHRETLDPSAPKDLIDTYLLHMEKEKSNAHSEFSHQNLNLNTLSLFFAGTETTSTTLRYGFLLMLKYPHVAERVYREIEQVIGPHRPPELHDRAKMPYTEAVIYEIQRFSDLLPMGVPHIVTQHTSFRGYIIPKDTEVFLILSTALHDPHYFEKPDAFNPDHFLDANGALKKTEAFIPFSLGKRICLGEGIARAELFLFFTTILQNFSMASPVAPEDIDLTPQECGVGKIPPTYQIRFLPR
Chain of rat CYP2C11, Cyp2c11 (gene 29277) (P08683 whole entry, looked up): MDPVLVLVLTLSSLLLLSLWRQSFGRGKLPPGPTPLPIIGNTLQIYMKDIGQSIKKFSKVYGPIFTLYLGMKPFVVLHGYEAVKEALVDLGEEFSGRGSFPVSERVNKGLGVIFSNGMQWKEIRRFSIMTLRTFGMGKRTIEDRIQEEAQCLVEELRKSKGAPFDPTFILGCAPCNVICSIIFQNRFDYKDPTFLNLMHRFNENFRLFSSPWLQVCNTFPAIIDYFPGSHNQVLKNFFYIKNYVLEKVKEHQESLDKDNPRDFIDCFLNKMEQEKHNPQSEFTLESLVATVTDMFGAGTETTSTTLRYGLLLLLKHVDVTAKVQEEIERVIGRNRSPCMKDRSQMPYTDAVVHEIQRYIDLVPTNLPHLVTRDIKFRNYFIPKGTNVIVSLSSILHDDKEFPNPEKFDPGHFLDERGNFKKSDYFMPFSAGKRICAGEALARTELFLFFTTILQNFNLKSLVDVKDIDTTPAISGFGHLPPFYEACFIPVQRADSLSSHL
Chain of rat CYP2D2, Cyp2d26 (gene 25053) (P10634 whole entry, looked up): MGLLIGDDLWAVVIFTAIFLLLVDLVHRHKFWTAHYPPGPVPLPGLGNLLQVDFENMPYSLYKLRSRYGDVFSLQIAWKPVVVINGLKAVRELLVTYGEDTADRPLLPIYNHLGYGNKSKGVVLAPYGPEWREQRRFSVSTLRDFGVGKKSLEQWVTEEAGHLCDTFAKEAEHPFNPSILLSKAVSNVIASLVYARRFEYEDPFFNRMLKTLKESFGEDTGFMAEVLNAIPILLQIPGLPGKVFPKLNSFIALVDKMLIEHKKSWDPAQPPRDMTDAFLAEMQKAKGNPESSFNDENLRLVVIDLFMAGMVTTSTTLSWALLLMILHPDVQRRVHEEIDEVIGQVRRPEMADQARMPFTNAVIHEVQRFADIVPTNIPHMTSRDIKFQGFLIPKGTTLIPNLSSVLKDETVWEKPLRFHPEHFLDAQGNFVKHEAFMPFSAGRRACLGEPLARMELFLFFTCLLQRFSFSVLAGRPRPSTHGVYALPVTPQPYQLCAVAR
Chain of human CYP2J2, CYP2J2 (gene 1573) (P51589 whole entry, looked up): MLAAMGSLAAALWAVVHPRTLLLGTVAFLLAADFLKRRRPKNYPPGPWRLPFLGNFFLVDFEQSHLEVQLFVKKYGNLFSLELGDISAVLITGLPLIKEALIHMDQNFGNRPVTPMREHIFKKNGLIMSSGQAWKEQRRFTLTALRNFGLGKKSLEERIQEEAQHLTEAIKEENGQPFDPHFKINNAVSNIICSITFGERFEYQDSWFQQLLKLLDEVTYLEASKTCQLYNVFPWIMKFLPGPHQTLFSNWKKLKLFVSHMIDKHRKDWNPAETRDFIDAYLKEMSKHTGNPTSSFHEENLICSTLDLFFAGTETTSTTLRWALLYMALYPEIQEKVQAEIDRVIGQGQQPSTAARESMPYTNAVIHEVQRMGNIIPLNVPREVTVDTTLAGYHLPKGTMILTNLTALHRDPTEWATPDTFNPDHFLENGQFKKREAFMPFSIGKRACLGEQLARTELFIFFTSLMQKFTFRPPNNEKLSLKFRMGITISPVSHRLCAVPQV
Chain of rat CYP3A2, Cyp3a2 (gene 266682) (P05183 whole entry, looked up): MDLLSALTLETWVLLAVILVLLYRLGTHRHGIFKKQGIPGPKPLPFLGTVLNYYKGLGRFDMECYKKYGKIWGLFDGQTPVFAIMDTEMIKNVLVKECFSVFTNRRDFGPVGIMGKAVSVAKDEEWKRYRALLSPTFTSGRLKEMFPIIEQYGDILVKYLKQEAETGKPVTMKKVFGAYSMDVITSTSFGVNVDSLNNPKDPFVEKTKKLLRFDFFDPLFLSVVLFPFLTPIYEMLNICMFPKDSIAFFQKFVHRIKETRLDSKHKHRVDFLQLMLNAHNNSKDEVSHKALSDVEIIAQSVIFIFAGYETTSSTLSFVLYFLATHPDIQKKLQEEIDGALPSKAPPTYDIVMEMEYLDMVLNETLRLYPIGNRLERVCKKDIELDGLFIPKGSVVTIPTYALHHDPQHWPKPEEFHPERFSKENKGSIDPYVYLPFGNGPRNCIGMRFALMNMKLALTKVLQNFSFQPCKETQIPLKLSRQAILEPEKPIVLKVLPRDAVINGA
Chain of rat CYP2A2, Cyp2a2 (gene 24895) (P15149 whole entry, looked up): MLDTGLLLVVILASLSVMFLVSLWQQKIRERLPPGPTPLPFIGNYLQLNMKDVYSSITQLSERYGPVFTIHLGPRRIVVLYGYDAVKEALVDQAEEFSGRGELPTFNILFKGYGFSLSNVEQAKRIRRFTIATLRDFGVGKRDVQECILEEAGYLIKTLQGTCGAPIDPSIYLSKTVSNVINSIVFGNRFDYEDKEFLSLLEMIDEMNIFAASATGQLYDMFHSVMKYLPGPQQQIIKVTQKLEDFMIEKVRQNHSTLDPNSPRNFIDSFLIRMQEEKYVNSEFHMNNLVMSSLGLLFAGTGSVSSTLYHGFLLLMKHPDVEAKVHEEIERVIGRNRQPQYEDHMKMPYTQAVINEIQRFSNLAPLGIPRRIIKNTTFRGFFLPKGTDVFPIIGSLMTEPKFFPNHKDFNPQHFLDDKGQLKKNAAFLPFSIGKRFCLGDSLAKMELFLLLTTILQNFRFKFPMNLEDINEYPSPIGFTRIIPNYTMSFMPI

CCOP(=S)(OCC)Oc1ccc([N+](=O)[O-])cc1
inactive: [4] | [12]
active: [1] 0.99 µM | [2] 2.2 µM | [3] 0.609 µM | [5] 0.21 µM | [6] 5.89 µM | [7] 2.93 µM | [8] 6.18 µM | [9] 0.108 µM | [10] 10 µM | [11] 10 µM | [13] 6.9 µM | [14] 2.86 µM

CCOP(=S)(OCC)Oc1ccc2c(C)c(Cl)c(=O)oc2c1
active: [1] 0.433 µM | [2] 1.17 µM | [3] 0.0646 µM | [5] 0.428 µM | [7] 1.2 µM | [8] 0.799 µM | [9] 0.452 µM | [11] 0.854 µM | [13] 1.22 µM | [14] 0.83 µM
inactive: [15] | [6] | [16] | [12]

CCCSP(=O)(OCC)Oc1ccc(Br)cc1Cl (configuration not stated)
inactive: [17]
active: [1] 11.3 µM | [2] 5.19 µM | [5] 10 µM | [7] 0.226 µM | [9] 8.28 µM | [10] 9.49 µM | [12] 8.58 µM | [13] 9.45 µM | [14] 7.4 µM | [18] 7.93 µM

COP(=O)(OC)SCn1c(=O)oc2cc(Cl)cnc21
active: [1] 9 µM | [5] 4.57 µM | [13] 9.11 µM | [14] 6.18 µM | [18] 6.65 µM

CCCCOC(=O)c1ccccc1C(=O)O
active: [16] 2.6 µM
inactive: [2] | [15] | [5]

CCCCSP(=O)(SCCCC)SCCCC
active: [2] 8.52 µM
inactive: [4] | [5]

CC(COc1ccc(Oc2ccccc2)cc1)Oc1ccccn1 (configuration not stated)
inactive: [2]
active: [5] 13.7 µM

C#CC(C)(C)NC(=O)c1cc(Cl)cc(Cl)c1
active: [2] 10 µM | [3] 1.34 µM | [6] 1.43 µM

CCC(=O)Nc1ccc(Cl)c(Cl)c1
active: [2] 2.03 µM | [6] 2.2 µM | [10] 5.42 µM | [11] 5.39 µM | [13] 4.74 µM
inactive: [17] | [18]

CCC(CC)Nc1c([N+](=O)[O-])cc(C)c(C)c1[N+](=O)[O-]
active: [5] 10 µM
inactive: [2]

Nc1c(Cl)cc([N+](=O)[O-])cc1Cl
active: [1] 3.48 µM | [2] 2.28 µM | [16] 0.113 µM
inactive: [4] | [5]

CNc1cnn(-c2cccc(C(F)(F)F)c2)c(=O)c1Cl
active: [2] 5.43 µM | [5] 4.35 µM | [13] 2.91 µM
inactive: [17] | [12] | [14]

CCOP(=O)(NC(C)C)Oc1ccc(SC)c(C)c1 (configuration not stated)
inactive: [17]
active: [2] 4.84 µM | [5] 5.92 µM | [7] 6.43 µM | [12] 5.06 µM | [13] 7.98 µM

CCNc1nc(Cl)nc(NC(C)(C)C#N)n1
inactive: [15]

Cc1cc(C2CC2)nc(Nc2ccccc2)n1
inactive: [5] | [17]
active: [2] 2.87 µM | [11] 6.96 µM | [13] 10.7 µM

CSc1nc(NC(C)C)nc(NC(C)C)n1
active: [2] 5.92 µM | [5] 13.4 µM | [10] 7.91 µM | [13] 5.92 µM
inactive: [3]

C[Si](Cn1cncn1)(c1ccc(F)cc1)c1ccc(F)cc1
active: [1] 0.238 µM | [5] 0.0366 µM | [6] 1.39 µM | [16] 0.0595 µM | [7] 0.25 µM | [8] 4.13 µM | [9] 0.519 µM | [10] 0.173 µM | [11] 4.3 µM | [12] 1.87 µM | [13] 1.23 µM | [14] 1.07 µM
inactive: [3]

CCc1cccc(C)c1N(C(=O)CCl)C(C)COC (configuration not stated)
active: [1] 2.11 µM | [5] 4.6 µM | [16] 5.57 µM | [13] 6.49 µM | [14] 6.68 µM

CC[C@H](C)[C@H]1O[C@]2(C=C[C@@H]1C)C[C@@H]1C[C@@H](C/C=C(\C)[C@@H](O[C@H]3C[C@H](OC)[C@@H](O[C@H]4C[C@H](OC)[C@@H](NC)[C@H](C)O4)[C@H](C)O3)[C@@H](C)/C=C/C=C3\CO[C@@H]4[C@H](O)C(C)=C[C@@H](C(=O)O1)[C@]34O)O2
active: [1] 8.42 µM | [5] 10 µM | [16] 1.65 µM | [10] 6.31 µM | [12] 3.96 µM | [13] 7.04 µM | [14] 8.11 µM

CCOC(=O)CC(SP(=O)(OC)OC)C(=O)OCC (configuration not stated)
active: [1] 2.49 µM | [5] 9.39 µM | [7] 8.37 µM | [9] 5.32 µM
not listed: [3] | [4] | [8] | [11] | [17]
inactive: all other assays above

Reference: PubChem BioAssay (EPA / NIEHS)
